This is an account of results in PubChem BioAssay AID504467 (National Center for Advancing Translational Sciences (NCATS), 2011).

Out of some 330,000 compounds screened, about 7,700 (2.3%) were called active. About 26% were inconclusive and are not listed. The call rests on the fitted dose curve; in most records, active means well fitted inhibition curve with a large enough effect; inconclusive means small, poorly fitted or top-dose-only effect, or effect the other way; inactive means flat fitted curve, though single readings scatter. What follows is part of a selection rich in actives, with near analogues and random picks from the rest. Entries that show only a call come without a potency.
Potency means the concentration at half of the fitted maximal effect.

A short description of the assay: qHTS screen for small molecules that inhibit ELG1-dependent DNA repair in human embryonic kidney (HEK293T) cells expressing luciferase-tagged ELG1. Further: nearly all actives have a fitted effect of over 55% in size. The following applies: HEK293T ELG1-luciferase reporter, luminescence, 16 h, DNA damage induced by 5-fluorouridine; series mostly up to 46.1 µM. In a few lines:
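DMSO vehicle served as the neutral condition. Each well held 2,000 cells given 5-fluorouridine plus compound; after 16 hr at 37 °C/5% CO2, ONE-Glo was added and luciferase measured 30 min later.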
As to `COc1cccc(NC(=O)CN(C)C(=O)c2cc(C3CC3)nn2-c2ccccc2)c1`, the Potency entry is “inactive”.
For the compound `COC(=O)c1c(NC(=O)c2ccccc2F)sc2c1C(C(=O)OC)CC2` (stereo unspecified), the Potency result was “inactive”.
As for `O=C(NC1CCN(Cc2ccccc2)CC1)c1c(F)cccc1F`, the entry is “inactive”.
Regarding `CCn1cc(C(=O)NCC2COc3ccccc3O2)c2cc(OC)c(OC)cc2c1=O` (stereo unspecified), the Potency is 14.6 µM (active).
As for `COc1cc(-c2n[nH]c(=S)n2Cc2ccccc2)cc(OC)c1OC`, the entry is “inactive”; as for `COc1ccc(NC(=O)CN(C)C(=O)c2cc(-c3ccc(C)o3)nc3ccccc23)cc1`, 20.6 µM (active); as for `C#CCOCCOCCOCCNc1nc(N2CCN(C(=O)[C@H](CCCN=C(N)N)n3cc(C(N)[C@@H](C)CC)nn3)CC2)nc(N2CCN(C(=O)[C@H](CO)n3cc([C@@H](N)C(C)C)nn3)CC2)n1` (stereo partly specified), “inactive”.
Take `CCCc1cc(=O)[nH]c(SCC(=O)Nc2ccc(C(=O)Nc3ccccc3OC)cc2)n1`: the Potency result is “inactive”.
As to `O=C(Nc1ccc(C(F)(F)F)cc1)c1cccc(-n2cnnn2)c1`, the Potency entry is “inactive”.
In the case of `O=C(Cc1ccc([N+](=O)[O-])cc1)Nc1ccc(C(=O)N2CCOCC2)cc1`, the Potency result was “inactive”.
On to `O=C(NCC1(N2CCCCC2)CCCCC1)c1ccc(NS(=O)(=O)c2ccc(F)cc2)cc1`, for which the Potency result is “inactive”.
Regarding `C=CCSc1nnc(N2C(=O)C(O)=C(C(=O)c3ccco3)C2c2ccc(F)cc2)s1` (stereo unspecified), the Potency entry was “inactive”.
As for `O=C(O)c1ccccc1C(=O)Nc1nc(-c2ccccc2)cs1`, the entry is “inactive”.
Turning to `CCn1c(Cc2ccc(OC)cc2)nnc1SCC(=O)Nc1ccc(N2CCOCC2)cc1`, the Potency result is “inactive”.
Consider `Cc1ccc(C(=O)O)cc1NC(=O)c1ccc(Cn2nc(C)c(Cl)c2C)o1`, for which the Potency entry is “inactive”.
As for `Cn1c(Cc2cccc3ccccc23)nnc1SCC(=O)N1CCN(c2cccc(Cl)c2)CC1`, the Potency is 18.4 µM (active).
On to `O=C(c1ccccc1-c1ccccc1)N1CCOCC1`, for which the Potency result was “inactive”.
Take `O=Cc1c(Nc2ccccc2Cl)nc2ccccn2c1=O`: the Potency result is “inactive”.
As for `O=C(CN1CCCCC1)N1c2ccccc2Sc2ccc(C(F)(F)F)cc21`, the entry is “inactive”; as for `Cc1ccn2c(=O)c(NC(=O)c3cccc4ccccc34)c(C)nc2c1`, 5.17 µM (active).
Turning to `CCCn1c(C(C)Nc2nc(-c3ccc(C)cc3)cs2)nc2cc(Cl)c(N3CCCCC3)cc21` (stereo unspecified), the Potency entry is “inactive”.
As for `O=C(/C=C/c1ccccc1)c1ccccc1O`, the entry is “inactive”.
As for `O=C(CN1CCCCCC1)N1c2ccccc2Sc2ccc(C(F)(F)F)cc21`, the entry is “inactive”.
As to `Cn1cncc1C#Cc1c(-c2ccsc2)sc2ccccc12`, the Potency entry is “inactive”.
Next, `CC(C)c1ccc2oc(=O)cc(CN3CCN(Cc4ccccc4)CC3)c2c1`: “inactive”; `CCC(=O)Nc1ccc(C(=O)N2CCN(C(=O)c3ccco3)CC2)cc1`: “inactive”; `Cc1nnc(N/N=C/c2ccccn2)[nH]c1=O`: 0.92 µM (active).
Next, `COc1cc(OC)cc(-c2nnc(SCC(=O)Nc3ccc(C(=O)O)cc3)s2)c1`: “inactive”; `CCOc1ccc(NC(=O)CSc2nc3c(c(=O)n2-c2ccccc2OC)SCC3)cc1`: “inactive”; `CN(CC1CCCO1)S(=O)(=O)c1ccc(C(=O)Nc2ccc([N+](=O)[O-])cc2)cc1` (stereo unspecified): 1.83 µM (active).
Take `Cc1ccc2nnn(Cc3cccc(C(C)(C)C)c3O)c2c1`: the Potency result is “inactive”.
Next, `COc1ccc(CN2C(CC(=O)Nc3cccnc3)c3ccc(C(F)(F)F)cc3S2(=O)=O)cc1` (stereo unspecified): “inactive”.
As to `CCc1nnc(NC(=O)C2CCN(C(=O)c3ccccc3C)CC2)s1`, the Potency entry was “inactive”.
As for `Cc1cccn2c(=O)c3cc(C(=O)NCC4CCCO4)c(=N)n(Cc4ccc(F)cc4)c3nc12` (stereo unspecified), the entry is “inactive”; as for `COc1ccc(CCn2c(-c3ccco3)nc3nc4ccccc4nc32)cc1OC`, 4.61 µM (active); as for `Cc1ccc(C(=O)CN2C(=O)NC3(CCc4ccccc43)C2=O)c(C)c1` (stereo unspecified), “inactive”.
Next, `COc1ccc(NC(=O)CN(Cc2ccccc2)S(C)(=O)=O)cc1OC`: “inactive”; `Cc1ccc(S(=O)(=O)Nc2nc3ccccc3s2)cc1[N+](=O)[O-]`: “inactive”.
Next, `Cc1ccc(OCC(=O)N/N=C\c2ccco2)c(C)c1`: “inactive”.
Consider `COc1cc(CN2CCN(Cc3ccc(C)cc3)CC2)c([N+](=O)[O-])cc1OC`, for which the Potency was 20.6 µM (active).
Next, `Cc1cccn2c(=O)c(/C=C(\C#N)C(N)=O)c(N3CCCCCC3)nc12`: “inactive”; `O=C1[C@H]2[C@@H](c3ccc(Cl)cc3)N3C(=O)N(c4cccc(F)c4)C(=O)[C@@]3(Cc3ccccc3)[C@H]2C(=O)N1C1CCCCC1`: “inactive”; `O=C(CSCc1ccc(Cl)cc1)N1CCN(Cc2ccc3c(c2)OCO3)CC1`: 20.6 µM (active).
Consider `CC(=O)Oc1ccc2c(=O)oc(-c3ccc([N+](=O)[O-])cc3)nc2c1`, for which the Potency result is “inactive”.
For `CCOc1ccc(N=Cc2c(O)n(-c3cccc(C)n3)c(=O)c3ccccc23)cc1`, the Potency result was “inactive”.
Regarding `Cc1ccc(S(=O)(=O)NCCC(=O)OCC(=O)N(C)c2ccccc2)cc1`, the Potency result is “inactive”.
For `CCN(CC(=O)NCCc1ccccc1)S(=O)(=O)c1ccccc1`, the Potency entry is “inactive”.
For the compound `Cn1ccsc1=NC(=O)c1cc(S(=O)(=O)N2CCOCC2)ccc1Cl`, the Potency entry was “inactive”.
Next, `Cn1c(N)c(C(=O)COC(=O)c2cccc(S(=O)(=O)N3CCOCC3)c2)c(=O)n(C)c1=O`: “inactive”.
As for `CN(CC(=O)NCCc1ccc(S(N)(=O)=O)cc1)CC(=O)Nc1ccc(F)c(F)c1F`, the entry is “inactive”; as for `CCOC(=O)C1CCN(Cc2c(C(=O)N3CCOCC3)nc3c(C)cccn23)CC1`, “inactive”.
In the case of `COc1ccc(-c2nn(-c3ccccc3)cc2C(=O)Nc2nccs2)cc1OC`, the Potency was 3.26 µM (active).
On to `Cc1nc2ccc(NC(=O)C3CCCCC3)cc2s1`, for which the Potency entry is “inactive”.
As for `O=C(CN(CC1CCCO1)C(=O)CNS(=O)(=O)c1ccc(Cl)cc1)NCc1ccccc1` (stereo unspecified), the entry is “inactive”; as for `CS(=O)(=O)c1ccc2nc(NC(=O)c3ccc(N4CCCC4=O)cc3)sc2c1`, “inactive”.
As for `COc1ccc(NC(=S)NCc2cccs2)c(OC)c1`, the entry is “inactive”; as for `CCOc1ccc(NS(=O)(=O)c2ccc(C(=O)NCC(c3ccccc3OC)N3CCCC3)cc2)cc1` (stereo unspecified), “inactive”; as for `CSCc1nnc(NC(=O)c2ccc(S(=O)(=O)N3CCCCC3C)cc2)o1` (stereo unspecified), 20.6 µM (active).
Next, `CCCNC(=O)c1c(N)n(-c2ccc(S(N)(=O)=O)cc2)c2nc3ccccc3nc12`: “inactive”.
As for `CCCCNC(=O)N(O)C1N(/N=C/c2ccccc2O)C(=S)SC1(C)C` (stereo unspecified), the Potency result is “inactive”.
Next, `CCCN(CC1CC1)C(=S)NC(=O)c1ccccc1Br`: “inactive”.
